The list is not random: actives were taken first. Their share in the collection is about 7.3%.
SNCA expr inh – Primary qHTS assay for inhibitors of alpha-synuclein gene (SNCA) expression; AID 1671194, 2021; HEK-293 SNCA-luciferase knock-in, luminescence, 24 h; 140,000 tested, 0.17% active; Potency, µM (top dose mostly 57.2 µM), hits mostly inhibitors; also: nearly all actives have a fitted effect of over 45% in size
HEK293 tox – Cytotoxic Profiling in HEK 293 Cell Line of Diverse Libraries Using Quantitative High-Throughput Screening; HEK 293 viability, ATP luminescence (CellTiter-Glo), 48-72 h; Potency, µM (doses to about 115 µM), usual class: inhibitors; 94,000 tested, 6.6% active; AID 1345083, 2018; also: nearly all actives have a fitted effect of over 60% in size
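Pintool-delivered compounds were incubated with HEK 293 cells (250 cells/well) at 37 degree Celsius for 48 or 72 hr. ATP-dependent luminescence (CellTiter-Glo) then reported remaining viable cells.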
IP6K1 inhibitor – Primary qHTS assay for small molecule inhibitors of Inositol hexaphosphate kinase 1 (IP6K1); Inositol hexakisphosphate kinase 1 (Homo sapiens), Q92551; IP6K1 kinase, ADP-Glo luminescence, 2 h; stronger effect = lower value; activity change, % (series mostly up to about 58 µM); 140,000 tested, 0.81% active; in the data active = activity change below about -25%
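ADP-Glo luminescence measures ADP made by human IP6K1 during a 2 h RT reaction with ATP/IP6 (mix at 1.3 mM/130 uM); top library doses 57.5 and 19.1 uM final.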
NIH3T3 tox – Cytotoxic Profiling in NIH 3T3 Cell Line of Diverse Libraries Using Quantitative High-Throughput Screening | Potency, µM (top dose mostly 96.7 µM), actives largely listed as inhibitors | AID 1345082, 2018 | 94,000 tested, 4.3% active | NIH 3T3 viability, CellTiter-Glo ATP luminescence, 48-72 h; also: nearly all actives have a fitted effect of over 55% in size
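NIH 3T3 cells at 400 cells/well received 23 nL of compound by pintool and were incubated 48 or 72 h at 37 °C. Viability was read as ATP-coupled CellTiter-Glo luminescence.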
SNCA viab count – GF-AFC viability counterscreen for inhibitors of alpha-synuclein gene (SNCA) expression; 150,000 tested, 0.12% active; Potency, µM (top dose mostly 57.1 µM), usual class: cytotoxic; HEK-293-SNCA-luc viability, GF-AFC fluorescence, 24 h; also: nearly all actives have a fitted effect of over 30% in size
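Cytotoxicity counterscreen: after 24 h compound treatment of genome-edited SNCA-luciferase HEK-293 cells, live-cell protease substrate GF-AFC read by fluorescence after 30 min; activity scaled between DMSO (0%) and medium-only (-100%), curves Hill-fitted.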
Luciferase inh – Firefly luciferase inhibition profiling of diverse chemical library using quantitative high-throughput screening | Luciferin 4-monooxygenase (Photinus pyralis), P08659 | purified P. pyralis luciferase, luminescence, biochemical | Potency, µM (doses to about 115 µM), usual class: inhibitors | 76,000 tested, 2.5% active; also: nearly all actives have a fitted effect of over 65% in size
Target sequence (P08659 whole entry, looked up): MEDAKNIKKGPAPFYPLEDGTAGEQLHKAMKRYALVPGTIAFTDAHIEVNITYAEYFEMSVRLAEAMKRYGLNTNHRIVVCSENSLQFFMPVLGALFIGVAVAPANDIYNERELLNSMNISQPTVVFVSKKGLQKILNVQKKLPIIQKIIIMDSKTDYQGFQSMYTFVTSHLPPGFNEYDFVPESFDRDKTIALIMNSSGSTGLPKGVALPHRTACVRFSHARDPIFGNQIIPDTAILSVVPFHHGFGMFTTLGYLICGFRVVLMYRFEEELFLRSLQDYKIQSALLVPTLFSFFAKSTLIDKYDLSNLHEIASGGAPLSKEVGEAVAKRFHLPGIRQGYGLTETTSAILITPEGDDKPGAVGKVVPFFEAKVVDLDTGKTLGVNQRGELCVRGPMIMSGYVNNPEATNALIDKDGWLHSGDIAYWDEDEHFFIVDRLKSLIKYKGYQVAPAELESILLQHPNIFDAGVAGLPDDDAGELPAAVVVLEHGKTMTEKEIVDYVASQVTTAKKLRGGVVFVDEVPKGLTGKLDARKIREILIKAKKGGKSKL
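Biochemical qHTS: compound (6-point titration) added to 10uM D-luciferin plus 10uM ATP in Tris acetate pH 7.5 buffer with Mg, Tween-20 and BSA, then purified enzyme at 10nM; light output imaged.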
Of the large screens only hits and unclear results are named; the others gave an inactive call. Unless noted, calls follow the shape of the dose curve; as a rule, active = well fitted curve in the direction sought with a large enough effect; inconclusive = small, poorly fitted or top-dose-only effect, or another doubt; inactive = no such curve, though single readings can be large; an effect the other way counts as inactive or inconclusive.

Cn1cc(CN(C(=O)C2CCC(=O)N(Cc3cccc(F)c3)C2)C2CC2)cn1 (configuration not stated)	none
CN(Cc1ccccc1)C(=O)c1noc(-c2ccc(F)cc2)n1	HEK293 tox inconclusive, Luciferase inh inconclusive
O=C(NC1CC1)C1CCC(=O)N(CCCc2ccccc2)C1 (configuration not stated)	none
CCC(=O)N1CCN(c2nc3c(s2)CC(C(=O)Nc2cccc(C)c2C)CC3)CC1 (configuration not stated)	HEK293 tox 40µM, NIH3T3 tox inconclusive
CN(C)C[C@@H]1CN(Cc2ccccn2)C[C@H]1NC(=O)c1ccc(Cl)s1	HEK293 tox 79µM
CCC(=O)NC[C@H]1Cn2cc(-c3ccc(OC)cc3)nc2CO1	Luciferase inh 63µM
Cc1ccc(Cn2cc(-c3ccncc3)cc2C(=O)NC2CC2)cc1	HEK293 tox inconclusive, NIH3T3 tox inconclusive, Luciferase inh 44.7µM
COc1ccccc1-c1ccc(C(=O)N2CCC(C(=O)NCCc3ccc(Cl)cc3)CC2)cc1	HEK293 tox inconclusive, NIH3T3 tox 32µM (no result: Luciferase inh)
CCCS(=O)(=O)N1CCC(Cc2nncn2-c2ccccc2)CC1	NIH3T3 tox inconclusive
O=C1c2cnc(-c3cccnc3)nc2OCCN1Cc1ccccc1	HEK293 tox inconclusive
Cc1nn2c(c1-c1cccnc1N1CCOCC1)N(Cc1ccc3c(c1)CCO3)CCC2	NIH3T3 tox 45µM
Cc1ccc(-c2noc([C@@H]3C[C@H](NS(=O)(=O)c4ccc(C)cc4)CN3C)n2)cc1	HEK293 tox 71µM, NIH3T3 tox 89µM, Luciferase inh 22µM
CN(c1ccc(Cl)c(Cl)c1)C1CNC1	HEK293 tox 112µM, NIH3T3 tox 100µM (no result: Luciferase inh)
COc1ccc(F)cc1-c1ccc(CN2CCC(N[S+](=O)([O-])c3ccc(NC(C)=O)cc3)C2)cc1 (configuration not stated)	HEK293 tox 14.1µM, NIH3T3 tox inconclusive (no result: SNCA expr inh, SNCA viab count, Luciferase inh)
Cc1noc2c(-c3cccnc3NCCN(C)C)cc(-c3ccccc3)nc12	HEK293 tox 89µM, NIH3T3 tox 45µM
CC(C)S(=O)(=O)c1ncc(CN(C)Cc2cnn(C)c2)n1CCc1ccccc1	none
CCn1cc(CN2C[C@@H](COc3ccccc3)[C@H](C(N)=O)C2)cn1	none
CC(C)C[C@@H]1N[C@H](C(=O)NCC2CC2)Cc2cn(Cc3nccn3C)c3cccc1c23	SNCA expr inh inconclusive, HEK293 tox 35µM, NIH3T3 tox 63µM, SNCA viab count inconclusive
CCC1Oc2ccc(NC(=O)c3ccccc3F)cc2CN(Cc2ccc3c(c2)OCO3)C1=O (configuration not stated)	HEK293 tox inconclusive, NIH3T3 tox inconclusive
CC1=C[C@@H](CNS(=O)(=O)c2ccc(C)cc2)[C@H](C(C)C)C[C@H]1CC(=O)N(C)Cc1cccnc1	HEK293 tox 45µM, NIH3T3 tox 11µM, SNCA viab count inconclusive
COc1ccc(C(=O)NC2CCN(c3ccc4nnc(-c5ccccc5)n4n3)C2)cc1 (configuration not stated)	HEK293 tox inconclusive, NIH3T3 tox inconclusive (no result: SNCA expr inh, SNCA viab count, Luciferase inh)
COc1cccc(-c2cn3cc(C(=O)NCC4CCCCC4)nc3s2)c1	HEK293 tox 22µM, NIH3T3 tox inconclusive (no result: Luciferase inh)
CC(=O)N1CCC2(CC1)CCN(Cc1cccs1)c1ccccc1O2	HEK293 tox inconclusive
COc1ccccc1C(=O)Nc1ccc2c(c1)CN(Cc1ccc(F)cc1)C(=O)C(C)O2 (configuration not stated)	HEK293 tox 35.5µM, NIH3T3 tox inconclusive
Cc1ccc(C(=O)N(C)Cc2ccc(-c3ccccc3)cc2)cc1	HEK293 tox 89µM, NIH3T3 tox inconclusive
COc1ccccc1-c1cccc(CN2CCCC(C(=O)NCc3cccc(C(F)(F)F)c3)C2)c1 (configuration not stated)	SNCA expr inh inconclusive, HEK293 tox 14.1µM, NIH3T3 tox 15.8µM (no result: Luciferase inh)
Cc1ccc(Cn2cc(-c3ccncc3)cc2C(=O)NCC2CC2)cc1	HEK293 tox inconclusive, NIH3T3 tox inconclusive
CC(C)c1noc(-c2cn(C3CCCN(C(=O)c4ccc(C(C)(C)C)cc4)C3)nn2)n1 (configuration not stated)	SNCA expr inh inconclusive, HEK293 tox inconclusive
COc1ccc(C(=O)N[C@@H]2CCC[C@@H]2C(=O)NCCc2cccs2)cc1	HEK293 tox inconclusive, NIH3T3 tox inconclusive
Cc1ccc(C(=O)N2CCN(c3nnc4c(Cl)cccn34)CC2)cc1	none
Cc1cc(CN(C)c2ccc(-c3nc(-c4ccccc4F)no3)cn2)on1	Luciferase inh inconclusive
COc1cccc(CNC(=O)c2cc(-c3ccc(F)cc3)nc3c2cnn3C)c1	HEK293 tox 28µM, NIH3T3 tox inconclusive (no result: Luciferase inh)
Cc1ccc(-c2noc([C@@H]3C[C@@H](O)CN3Cc3nc4ccccc4n3C)n2)cc1F	none
Fc1ccc(-c2nc(-c3cccs3)c(-c3cccs3)[nH]2)cc1	none (no result: HEK293 tox, NIH3T3 tox, Luciferase inh)
COc1ccc(-c2cn3c(n2)CO[C@@H](CNC(=O)CCC(=O)O)C3)cc1	SNCA expr inh inconclusive
COc1ccc(CNC[C@H]2Cn3cc(-c4ccccc4)nc3CO2)cc1	HEK293 tox inconclusive, NIH3T3 tox inconclusive
CS(=O)(=O)CC[C@H](NC(=O)C1=C[C@@H](NC(=O)Nc2ccc(F)cc2F)[C@@H](O)[C@H](O)C1)C(N)=O	none
Cc1nn2c(c1-c1ccnn1C(C)C)N(Cc1ccc3c(c1)CCO3)CCC2	HEK293 tox inconclusive, NIH3T3 tox 32µM
Cn1c(CO[C@H]2CN(C(=O)Nc3ccccc3)C[C@H]2F)nc2ccccc21	none
COc1cc(NC(=O)c2cc3n(n2)CC(c2ccc(Br)cc2)OC3)cc(OC)c1OC (configuration not stated)	SNCA expr inh inconclusive, HEK293 tox inconclusive, NIH3T3 tox inconclusive
COc1ccc(-c2nnc3n2CCN(C(=O)Cc2ccccn2)C3)cc1	none
COc1ccccc1-c1ccc(CN2CCC(N[S+](=O)([O-])c3ccccc3)C2)cc1 (configuration not stated)	HEK293 tox 35.5µM, NIH3T3 tox 31.6µM (no result: SNCA expr inh, SNCA viab count, Luciferase inh)
O=C1CC(c2ccccc2)Cc2[nH]c(=O)c(C(=O)Nc3cccc(Cl)c3)cc21 (configuration not stated)	none (no result: HEK293 tox, NIH3T3 tox, Luciferase inh)
O=C(NC1CC1)c1nc(-c2ccccc2)c2ccccn12	HEK293 tox 63µM, NIH3T3 tox inconclusive
